Measured values from PubChem BioAssay (Tox21).
Inconclusive results are not listed. Active and inactive are the calls of the source. Unless noted, the call rests on the fitted dose curve.

Assays:
[1] = biological target: Thyrotropin receptor (Homo sapiens) (UniProt P16473); experiment: qHTS assay to identify small molecule agonists of the thyroid stimulating hormone receptor (TSHR) signaling pathway (AID 1224843); further: nearly all actives have a fitted effect of over 45% in size
Outline: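 Steps: seed 800 TSHR-HEK293 cells per well; add test compound and hold 30 min at ambient temperature; dispense cAMP-d2 then anti-cAMP cryptate; incubate 1 h at ambient; measure fluorescence intensity.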

[2] = qHTS assay to identify small molecule agonists of the hypoxia (HIF-1) signaling pathway - cell viability counter screen (AID 1224844); further: nearly all actives have a fitted effect of over 50% in size
Outline: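 Luminescent ATP content (CellTiter-Glo, 30 min, room temperature) served as the viability measure in HRE-bla ME-180 cells exposed to compounds for 17 hrs in low-serum medium (0.5% dialyzed FBS).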

[3] = qHTS assay to identify small molecule agonists of H2AX (AID 1224845; active means well fitted activation curve with a large enough effect in the signal ratio in the repeat runs, not every such curve was filed as active; the % refers to the signal ratio)
Outline: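 Wild-type CHO-K1 cells, plated overnight, exposed 3hr at 37C to 15 concentrations (0.76% DMSO final). Lysed, then HTRF anti-pH2AX (S139) cryptate and anti-H2AX-d2 antibodies, 24 hr room temperature; 665/620 nm emission read.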

[4] = qHTS assay to identify small molecule agonists of the hypoxia (HIF-1) signaling pathway (AID 1224846; active means well fitted activation curve with a large enough effect in the signal ratio in the repeat runs, not every such curve was filed as active; the % refers to the signal ratio)
Outline: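 Measured by blue/green FRET after loading CCF4-AM: beta-lactamase expressed from a hypoxia response element in ME-180 cells. Test agents were delivered in DMSO and left 17 hrs; cells had been plated 5 hrs earlier in low-serum (0.5% dialyzed FBS) medium.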

[5] = qHTS assay to identify small molecule agonists of H2AX - cell viability counter screen (AID 1224847); further: top concentration of the series differs between compounds; nearly all actives have a fitted effect of over 30% in size
Outline: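 Read-out: CellTiter-Glo luminescence, 30 min RT. Cells: wild-type CHO-K1, 1000/well, 10% FBS, plated overnight at 37C. Treatment: 15 concentrations, 3 hr, 37C, 0.76% DMSO.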

[6] = qHTS RealTime-Glo MT Cell Viability Assay in HepG2 cells - 24 hour (AID 1224867; active means well fitted curve in the direction sought with a large enough effect in the repeat runs; an effect the other way counts as inactive or inconclusive; further: nearly all actives have a fitted effect of over 50% in size)
Outline: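 Luminescence read-out: viable HepG2 cells reduce a prosubstrate to a NanoLuc substrate, giving a signal proportional to live cell number. Reads taken at 0, 8, 16, 24, 32 and 40 h of compound exposure at 37 C.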

[7] = qHTS RealTime-Glo MT Cell Viability Assay in HEK293 cells - 32 hour (AID 1224868; active means well fitted curve in the direction sought with a large enough effect in the repeat runs; an effect the other way counts as inactive or inconclusive; further: top concentration of the series differs between compounds; nearly all actives have a fitted effect of over 50% in size)
Outline: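 Nonlytic real-time viability readout: viable cells convert prosubstrate to NanoLuc substrate, giving luminescence proportional to live cell number. HEK293, 600 cells/well, compound added after 5 h, continuous culture at 37 C.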

[8] = A CellTox Green Cytotoxicity Assay to monitor cytotoxicity in HEK293 cells - 0 hour (AID 1224869; active means well fitted curve in the direction sought with a large enough effect in the repeat runs; an effect the other way counts as inactive or inconclusive; further: nearly all actives have a fitted effect of over 50% in size)
Outline: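 Each value comes from one timepoint of a single continuous run in which HEK293 cells with CellTox Green were exposed to compound for up to 40 h at 37 C, dye fluorescence rising with cell death.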

[9] = qHTS assay to identify small molecule antagonists of the estrogen related receptor (ERR) signaling pathway from Tox21 library (AID 1224848; active means well fitted curve in the direction sought with a large enough effect in the repeat runs; an effect the other way counts as inactive or inconclusive; further: nearly all actives have a fitted effect of over 50% in size)
Outline: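 Luminescent reporter read-out (ONE-Glo) from NTP's ERR cell line after 18 h treatment at 37 C with DMSO-dissolved Tox21 compounds; cells pre-plated 6 h beforehand at 2,000 per well.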

[10] = qHTS assay to identify small molecule agonists of the estrogen related receptor (ERR) signaling pathway from Tox21 library (AID 1224849); conditions: ERR reporter cell line, ONE-Glo luciferase, 18 h; at 92.4 µM (top of the series) unless noted; further: nearly all actives have a fitted effect of over 15% in size
Outline: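 We plated ERR reporter cells, waited 6 h, added compounds in DMSO by pin tool and incubated them 18 h at 37 C. ONE-Glo was then added and luminescence read after 30 min.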
On the % scale 0 is the no-effect control and ±100 the full control effect.

Sequence of Thyrotropin receptor (Homo sapiens) (P16473 whole entry, looked up): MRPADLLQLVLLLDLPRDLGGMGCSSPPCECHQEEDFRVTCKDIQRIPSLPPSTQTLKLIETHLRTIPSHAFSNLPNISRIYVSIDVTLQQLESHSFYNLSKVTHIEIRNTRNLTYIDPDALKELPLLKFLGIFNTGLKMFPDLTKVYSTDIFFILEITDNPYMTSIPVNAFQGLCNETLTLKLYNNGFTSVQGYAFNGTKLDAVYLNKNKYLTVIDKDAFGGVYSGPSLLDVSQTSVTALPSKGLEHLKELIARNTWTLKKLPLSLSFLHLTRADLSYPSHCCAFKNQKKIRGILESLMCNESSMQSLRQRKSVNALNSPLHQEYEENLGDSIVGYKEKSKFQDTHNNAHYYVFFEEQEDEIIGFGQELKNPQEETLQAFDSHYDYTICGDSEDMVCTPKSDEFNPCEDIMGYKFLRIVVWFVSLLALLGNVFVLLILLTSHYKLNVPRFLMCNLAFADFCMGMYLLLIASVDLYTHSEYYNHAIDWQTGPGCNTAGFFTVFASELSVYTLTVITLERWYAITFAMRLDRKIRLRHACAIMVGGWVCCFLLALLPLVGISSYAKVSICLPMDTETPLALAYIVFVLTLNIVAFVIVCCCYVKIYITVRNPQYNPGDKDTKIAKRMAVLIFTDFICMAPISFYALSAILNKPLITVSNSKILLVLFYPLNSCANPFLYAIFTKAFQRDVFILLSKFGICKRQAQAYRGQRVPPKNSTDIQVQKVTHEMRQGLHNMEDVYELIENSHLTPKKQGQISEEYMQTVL

Oc1ccccc1-c1nnco1
inactive: Potency [1] | outcome [2] | outcome [3] | outcome [4] | Potency [5] | outcome [6] | Potency [7] | outcome [8]

c1ccc2nccnc2c1
inactive: Potency [1] | outcome [2] | outcome [3] | outcome [4] | Potency [5] | outcome [6] | Potency [7] | outcome [8]

CC(C)(C)c1nnc(NS(=O)(=O)c2ccc(N)cc2)s1
inactive: Potency [1] | outcome [2] | outcome [3] | outcome [4] | Potency [5] | outcome [6] | Potency [7] | outcome [8]

COCCOCCOCCOCCO
inactive: Potency [1] | outcome [2] | outcome [3] | outcome [4] | Potency [5] | outcome [6] | Potency [7] | outcome [8]

O=S(O)(O)=S
inactive: activation [1] 8.08% [at 8.39 µM] | activity change, negative = cytotoxicity [2] -1.07% [at 6.97 µM] | activation (H2AX phosphorylation) [3] 2.44% [at 14 µM] | activity change, negative = cytotoxicity [5] 0.0189% [at 14 µM] | activity, negative = inhibition [9] 8.94% [at 8.39 µM] | activity change, positive = activation [10] 4.43% [at 8.39 µM] | activity change, negative = cytotoxicity [6] 4.23% [at 6.97 µM] | activity change, negative = cytotoxic [7] 0.732% [at 6.97 µM] | cytotoxicity [8] 0.0066% [at 6.97 µM]

CN(CCOc1ccc(NS(C)(=O)=O)cc1)CCc1ccc(NS(C)(=O)=O)cc1
inactive: Potency [1] | outcome [2] | outcome [3] | outcome [4] | Potency [5] | outcome [6] | Potency [7] | outcome [8]

CO[C@@H]1[C@@H](OC(N)=O)[C@@H](O)[C@H](Oc2ccc3c(O)c(NC(=O)c4ccc(O)c(CC=C(C)C)c4)c(=O)oc3c2C)OC1(C)C
inactive: Potency [1] | outcome [2] | outcome [3] | Potency [5] | Potency [9] | activity change, positive = activation [10] -2.51% [at 42.5 µM] | outcome [6] | Potency [7] | outcome [8]

On1nnc2ccccc21
inactive: Potency [1] | outcome [2] | outcome [3] | Potency [5] | Potency [9] | activity change, positive = activation [10] 9.52% | outcome [6] | Potency [7] | outcome [8]

CC(=O)CCCCn1c(=O)c2c(ncn2C)n(C)c1=O
inactive: Potency [1] | outcome [2] | outcome [3] | Potency [5] | Potency [9] | activity change, positive = activation [10] -5.11% [at 42.5 µM] | outcome [6] | Potency [7] | outcome [8]

CCOC(=O)[C@H](CCc1ccccc1)N[C@@H](C)C(=O)N1C(=O)N(C)C[C@H]1C(=O)O
inactive: Potency [1] | outcome [2] | outcome [3] | outcome [4] | Potency [5] | outcome [6] | Potency [7] | outcome [8]

COP(=O)(OC)OC(c1ccc(Cl)cc1)P(=O)(OC)OC (configuration not stated)
inactive: Potency [1] | outcome [2] | outcome [3] | Potency [5] | Potency [9] | activity change, positive = activation [10] 1.9% [at 42.5 µM] | outcome [6] | Potency [7] | outcome [8]

CCCCCOC(=O)CCC
inactive: Potency [1] | outcome [2] | outcome [3] | outcome [4] | Potency [9] | activity change, positive = activation [10] 10.4% | outcome [6] | Potency [7] | outcome [8]

CC(=O)Nc1cccc(C)c1
inactive: Potency [1] | outcome [2] | outcome [3] | outcome [4] | Potency [5] | outcome [6] | outcome [8]

C[C@H](N)[C@H](O)c1cccc(O)c1
inactive: Potency [1] | outcome [2] | outcome [3] | outcome [4] | Potency [5] | outcome [6] | Potency [7] | outcome [8]

CCNC(=O)C1CC(C)CCC1C(C)C (configuration not stated)
inactive: Potency [1] | outcome [2] | outcome [3] | Potency [5] | Potency [9] | activity change, positive = activation [10] -8.38% | outcome [6] | Potency [7] | outcome [8]

CCCCOC(=O)c1ccccc1
inactive: Potency [1] | outcome [2] | outcome [3] | Potency [5] | Potency [9] | activity change, positive = activation [10] 1.54% | outcome [6] | Potency [7] | outcome [8]

CCOC(=O)c1ccc(OC(=O)CCCCCN=C(N)N)cc1
inactive: Potency [1] | outcome [2] | outcome [3] | Potency [5] | outcome [6] | Potency [7] | outcome [8]

CCCCCCCC/C=C\CCCCCCCC(=O)OCCCC
inactive: activation [1] 1.53% [at 19 µM] | activity change, negative = cytotoxicity [2] -10.5% [at 15.8 µM] | activation (H2AX phosphorylation) [3] 4.47% [at 31.6 µM] | activity change, negative = cytotoxicity [5] -0.831% [at 31.6 µM] | activity, negative = inhibition [9] 0.129% [at 19 µM] | activity change, positive = activation [10] 0.0665% [at 19 µM] | activity change, negative = cytotoxicity [6] 2.67% [at 15.8 µM] | cytotoxicity [8] -14.5% [at 15.8 µM]

O=C(O)c1cc(Br)c(O)c(Br)c1
inactive: Potency [1] | outcome [2] | outcome [4] | Potency [5] | Potency [9] | activity change, positive = activation [10] 4.86% | outcome [6] | Potency [7] | outcome [8]

CC(=O)OC(C)OC(=O)C(C)c1ccc(-c2ccccc2)c(F)c1 (configuration not stated)
inactive: Potency [1] | outcome [2] | outcome [3] | Potency [5] | outcome [6] | Potency [7] | outcome [8]

CN(C)c1ccc(C=O)cc1
inactive: Potency [1] | outcome [2] | outcome [4] | Potency [5] | Potency [9] | activity change, positive = activation [10] 0.183% | outcome [6] | Potency [7] | outcome [8]

CN(C)CCOCCO
inactive: Potency [1] | outcome [2] | outcome [4] | Potency [5] | Potency [9] | activity change, positive = activation [10] 6.59% | outcome [6] | Potency [7] | outcome [8]

OCCCCC(O)CO (configuration not stated)
inactive: Potency [1] | outcome [2] | outcome [3] | Potency [5] | Potency [9] | activity change, positive = activation [10] -0.533% | outcome [6] | Potency [7] | outcome [8]

Nc1ccc([N+](=O)[O-])c(N)c1
inactive: Potency [1] | outcome [2] | outcome [4] | Potency [5] | Potency [9] | activity change, positive = activation [10] 5.15% | outcome [6] | Potency [7] | outcome [8]
